In the library only some 1.6% were active in any assay of this set; here they are far more common.
KCNQ2 pot: potentiators of rat KCNQ2 potassium channel | CHO-K1 KCNQ2, FluxOR thallium flux fluorescence; stronger effect = higher value | B-score at 10 µM | actives 0.54% (n = 310,000) | AID 2239;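 active means fluorescence ratio B-score at least 3 SD of library B-scores, with initial fluorescence B-score within 3 of them, cut at about 5.3 in these data; same plate scores as AID 2156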;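 further: B-score of peak minus minimum over baseline fluorescence ratio after K+ and Tl+ stimulus; positive B-score means potentiation of KCNQ2 with more thallium influx and brighter signal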
KCNQ2 block: inhibitors of rat KCNQ2 potassium channel | O88943 | AID 2156 | actives 1.1% (n = 310,000) | CHO-K1 KCNQ2, FluxOR thallium flux, 20 min; stronger effect = lower value | B-score at 10 µM;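 active means fluorescence ratio B-score at most minus 3 library SDs, with starting brightness B-score within 2 library SDs, cut at about -5.5 in these data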
KCNQ2 block conf: confirmation of rat KCNQ2 potassium channel inhibitors | shares compounds with KCNQ2 block | KCNQ2-expressing cells, thallium flux, inhibition; stronger effect = lower value | activity change, negative = inhibition, % at 10 µM | actives 57% (n = 1,000) | AID 493025
KCNQ1 spec: selectivity of KCNQ2 inhibitors against human KCNQ1. AID 493026. actives 15% (n = 1,000). shares compounds with KCNQ2 block. activity change, negative = inhibition, % at 10 µM. KCNQ1-expressing cells, FluxOR thallium flux fluorescence; stronger effect = lower value;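 active means activity change at least 3 SD of negative controls below their mean in both duplicate wells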;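 further: CHO cells stably transfected with KCNQ1 and depolarized by potassium stimulus; peak minus minimum fluorescence over baseline after thallium addition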
CHO Tl ctr: activity in parental CHO cells lacking KCNQ2; actives 14% (n = 1,000); shares compounds with KCNQ2 block; AID 493029; activity change, % at 10 µM; thallium flux counter-screen; stronger effect = lower value
KCNQ2 patch conf: blocks rat KCNQ2 current in automated patch clamp. shares compounds with KCNQ2 block. KCNQ2-expressing cells. calls only at 10 µM. actives 49% (n = 550). AID 588531
A number is an active result; – = inactive; · = no result shown; + = active, no number. Unless noted, how the calls were made is not given here.

SMILES	KCNQ2 pot	KCNQ2 block	KCNQ2 block conf	KCNQ1 spec	CHO Tl ctr	others
Cc1cc(N2CCC(C)CC2)n2ncc(-c3ccccc3)c2n1	–	-8.3	-16%	–	–	KCNQ2 patch conf=–
COc1ccc(N2CCc3c(C)nc4c(OC)cccc4c32)cc1	–	–	·	·	·
CCOC(=O)c1cnc2c(F)ccc(F)c2c1Sc1ccccc1	–	-7.6	–	–	–
CN(C)c1oc(-c2ccccc2Cl)nc1P(=O)(c1ccccc1)c1ccccc1	–	-9.5	-39%	-31%	-24%	KCNQ2 patch conf=+
CCOc1ccc(-c2cc(C(=O)Nc3ccc4c(c3)OCCO4)c3ccccc3n2)cc1	–	-9.1	–	–	–
CN1CCCCCC1C(=O)N1CCC(N2CCC(C(=O)N3CCOCC3)CC2)CC1 (stereo not given)	–	–	·	·	·
CCN(C(=O)c1cnc(NC(C)C)cc1C(F)(F)F)c1ccc(Cl)cc1Cl	·	–	·	·	·
CCN(CC(=O)NCc1ccc(Cl)cc1)C(=O)c1cccc(S(=O)(=O)Nc2ccc(OC)cc2)c1	–	–	·	·	·
COC(=O)c1ccccc1NC(=O)c1nc(S(=O)(=O)Cc2ccccc2)ncc1Cl	·	–	·	·	·
Cc1cc(C(=O)Nc2ccccc2Cl)c2ccccc2n1	–	-6.9	-31%	–	–	KCNQ2 patch conf=+
CN1C(=O)C(C)(C)c2cc(S(=O)(=O)N3CCC(C(=O)NCc4ccccc4Cl)CC3)ccc21	–	–	·	·	·
CCc1sc(C(=O)Nc2ccccc2N2CCOCC2)cc1C	–	-7.3	-18%	–	–
COc1ccc(N2CCN(S(=O)(=O)c3c(C)n(C)c(=O)n(C)c3=O)CC2)cc1	·	–	·	·	·
CC(C)(C)c1ccc(OCC(=O)N(c2ccccn2)C2CCCCC2)cc1	·	–	·	·	·
CC(OC(=O)CCN1C(=O)c2cccc([N+](=O)[O-])c2C1=O)C(=O)Nc1cc(Cl)cc(Cl)c1 (stereo not given)	·	–	·	·	·
COC(=O)c1cccc(Cn2c(Cl)c(/C=N/NC(=O)c3ccco3)sc2=O)c1	–	–	·	·	·
CN(C)c1nc(-c2cn(CCC#N)c3ccccc23)cs1	·	–	·	·	·
CC(C)C(c1nnnn1Cc1ccccc1)N(Cc1ccco1)Cc1cccs1 (stereo not given)	–	-9	-44%	-45%	-41%	KCNQ2 patch conf=–
CNC(=S)Nc1cccc(C(=O)OC)c1	–	–	·	·	·
CCc1ccccc1NC1=NCC(=O)N1Cc1ccc(OC)cc1	·	–	·	·	·
c1ccc(Oc2cnc3ccccc3n2)cc1	–	–	·	·	·
C/C(CC(=O)Nc1c(C)cc(C)cc1C)=N\NC(=O)Cc1ccccc1	·	–	·	·	·
CC(C)c1ccc2c(c1)C(N1CCNCC1)Cc1ccc(F)cc1S2 (stereo not given)	–	-9.7	-38%	-36%	-31%	KCNQ2 patch conf=–
COc1ccc(CNC(=O)C(c2cccs2)N(Cc2ccco2)C(=O)Cc2cccs2)cc1 (stereo not given)	–	-14	-29%	–	–	KCNQ2 patch conf=+
CC1CCC(C(C)C)C(OC(=O)Cn2c(-c3ccc(Cl)cc3)[n+](C)c3ccccc32)C1 (stereo not given)	–	-6.7	-45.5%	-46.0%	-48.0%	KCNQ2 patch conf=+
SMILES	KCNQ2 pot	KCNQ2 block	KCNQ2 block conf	KCNQ1 spec	CHO Tl ctr	others
Cc1ccc(NC(=O)COc2cccc(C)c2C)cc1S(=O)(=O)N1CCCCCC1	–	-8.8	-36%	-32%	-24%	KCNQ2 patch conf=–
CC(C)C(=O)NCC(c1ccc2c(c1)OCO2)N1CCOCC1 (stereo not given)	–	–	·	·	·
Cn1c(-c2ccc(F)cc2)cnc1NCc1ccc(C#N)cc1	·	–	·	·	·
CN(C(=O)/C=C/c1ccc2c(c1)OCO2)c1ccccc1	–	-6.6	-23%	–	–	KCNQ2 patch conf=–
CC(C)CC(NS(=O)(=O)OCC(Cl)(Cl)Cl)c1ccccc1 (stereo not given)	·	–	·	·	·
CC1(C)CC(N2CCCC2)=CC(=[N+]2CCCCCC2)C1	–	–	·	·	·
COc1ccc(CCNCC(O)COc2cccc(Br)c2)cc1OC (stereo not given)	·	–	·	·	·
O=C(Cc1cccs1)NC(c1ccccc1)c1ccccc1	·	–	·	·	·
O=C(Nc1ccccc1N1CCOCC1)c1cc2c(s1)CCCCC2	·	–	·	·	·
CCC1(C(=O)c2ccccc2)C2c3cc(Br)ccc3OC(=O)C21C(=O)N1CCOCC1 (stereo not given)	–	-9.7	–	–	–
CC1CCN(S(=O)(=O)c2cc3c4c(c2)CCN4C(=O)CC3)CC1	–	–	·	·	·
CC(=O)c1ccc(NC(=O)C(Cc2ccccc2)n2cccc2)cc1 (stereo not given)	–	–	·	·	·
COc1ccc(-c2csc3nc(-c4ccccc4OC)oc(=O)c23)cc1	–	–	·	·	·
Cc1nc2ccc(NS(=O)(=O)c3ccc(F)c(C)c3)cc2[nH]1	–	–	·	·	·
CC(C)C[C@H](NC(=O)C1CCN(S(=O)(=O)c2ccccc2)CC1)C(=O)NCc1ccccn1	·	–	·	·	·
O=C(CC12CC3CC(CC(C3)C1)C2)Nc1ccccc1N1CCOCC1	–	-6.8	-30%	-34%	-20%	KCNQ2 patch conf=–
CCCn1c(SCC(=O)NCc2ccc(F)cc2)n[nH]c1=O	·	–	·	·	·
O=C(OCC1OC(n2ncc(=O)[nH]c2=O)C(OC(=O)c2ccccc2)C1OC(=O)c1ccccc1)c1ccccc1 (stereo not given)	–	-11	-22%	–	–	KCNQ2 patch conf=–
Cc1ccc(NC(=S)N(Cc2ccc(Br)cc2)Cc2ccc(C(=O)O)cc2)cc1C	·	–	·	·	·
COc1ccccc1C(CCNCc1ccc(N(C)C)cc1)c1ccc(OC(C)C)cc1 (stereo not given)	·	–	·	·	·
CCN(CC)S(=O)(=O)c1ccc(N2CCOCC2)c(NC(=O)CCOc2ccccc2)c1	·	–	·	·	·
COc1ccc(C/C(C)=N\NC(=O)c2cn(C)c3ccccc23)cc1OC	·	–	·	·	·
NC(=O)c1cnn(C2CCS(=O)(=O)C2)c1 (stereo not given)	–	–	·	·	·
O=C(Nc1ccncc1)c1cc(-c2cccc(Br)c2)nc2ccccc12	–	–	·	·	·
CC(C)=CCc1c(O)cc(O)c2c(=O)c(O[C@@H]3O[C@@H](C)[C@H](O)[C@@H](O)[C@H]3O)c(-c3ccc(O)cc3)oc12	–	-7.1	-40%	-36%	-23%	KCNQ2 patch conf=–
SMILES	KCNQ2 pot	KCNQ2 block	KCNQ2 block conf	KCNQ1 spec	CHO Tl ctr	others
Brc1cccc(CNc2nc3ccccc3n2CCN2CCOCC2)c1	–	-8.4	–	–	–
Cc1ccc(N(C(=O)c2csnn2)C(C(=O)NC2CCCCC2)c2ccncc2)cc1 (stereo not given)	–	–	·	·	·
CCCCCNC(=O)CCc1ccccc1	–	–	·	·	·
Cc1ccc(-c2nc(C(=O)NCC3CCCO3)cc3c2[nH]c2ccccc23)cc1 (stereo not given)	–	-12	-28%	–	–	KCNQ2 patch conf=–
CC(C)=C(NC(=O)c1ccccc1Br)C(=O)NCCc1nc2ccccc2[nH]1	·	–	·	·	·
CCOC(=O)c1ccc2c(c1)nc(COc1ccc3ccccc3c1)n2CC	–	-9.1	–	–	–
O=C(COc1ccc(Cl)cc1Cl)N(c1ccccn1)C1CCCCC1	–	-6.92	-35.0%	–	–	KCNQ2 patch conf=+
N#C/C(=C/c1ccc(N2CCCCCC2)o1)c1ccc(Cl)cc1	–	-8.38	-31.0%	-28.0%	-22.5%	KCNQ2 patch conf=–
CC(Oc1ccc(Cl)cc1)c1ccnn1S(=O)(=O)c1ccc(Cl)cc1 (stereo not given)	·	–	·	·	·
Cc1cc(C)cc(N(CC(=O)Nc2ccccc2-c2ccccc2)S(=O)(=O)c2ccccc2)c1	·	–	·	·	·
O=C(NCCN1CCOCC1)c1cnn2c(-c3ccccc3)cc(-c3ccccc3)nc12	·	–	·	·	·
O=C(c1cc(Br)c[nH]1)N1CCSCC1	·	–	·	·	·
C=CCC1(CC=C)CCCN1C(=O)C1CCC(=O)N(CCc2ccc(Cl)cc2)C1 (stereo not given)	–	-8.2	-29%	–	–	KCNQ2 patch conf=+
COc1ccc(OC)c(S(=O)(=O)CC(O)CS(=O)(=O)c2ccccc2)c1 (stereo not given)	·	–	·	·	·

Screens: PubChem BioAssay, Johns Hopkins Ion Channel Center
